# Source: PubChem
# CBX7 inh – CBX7 inhibition, primary AlphaScreen. AlphaScreen His6-CBX7 / biotin-H3K27me3 peptide binding; stronger effect = lower value. normalised signal (fraction of DMSO) (test concentration not listed). 1.1% of 66,000 active; in the data active means normalised signal below about 0.5
# Target sequence (O95931 whole entry, looked up): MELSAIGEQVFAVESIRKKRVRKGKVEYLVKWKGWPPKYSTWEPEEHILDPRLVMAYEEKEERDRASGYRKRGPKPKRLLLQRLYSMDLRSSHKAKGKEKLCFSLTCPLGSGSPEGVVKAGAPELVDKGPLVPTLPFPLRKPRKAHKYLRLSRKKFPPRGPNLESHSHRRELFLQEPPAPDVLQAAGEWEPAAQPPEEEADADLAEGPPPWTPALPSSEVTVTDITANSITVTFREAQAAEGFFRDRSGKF
# Hits are given with their value; n = inactive. The full list was thinned out, with hits kept by preference.
SMILES,CBX7 inh
O=C(Cc1ccc(NC2=NC3CS(=O)(=O)CC3S2)cc1)N1CCN(c2ncccn2)CC1 (stereo not drawn),n
Cc1cccc(-c2nc(Nc3ccc(F)cc3Cl)c3ccccc3n2)c1,n
COc1cccc(CNc2ccc3c(c2)ncn3-c2ccccc2)c1OC,0.259
Cc1ccc(N2C(=O)CC(NCCc3ccc(Cl)cc3)C2=O)cc1 (stereo not drawn),n
Cc1cc(C)n(-c2nc3ccccc3nc2Nc2ccc3ccccc3c2)n1,n
CCCCn1c(=N)n(CC(O)COc2cccc(C)c2)c2ccccc21 (stereo not drawn),n
CCCCN(CCCC)S(=O)(=O)c1ccc(C(=O)Nc2nnc(COC)o2)cc1,0.156
Cc1ccc(-c2nc3ncccn3c2NC2CCCCC2)cc1,n
Cc1ccc(-n2nc(C)c3c(C)c(CCC(=O)NCc4cccc(Cl)c4)c(C)nc32)cc1,n
CCc1ccc2oc(-c3cccc(NC(=O)c4cc(Br)ccc4Cl)c3)nc2c1,n
CCCCOc1ccc(-c2nc3ncccn3c2NC2CCCC2)cc1,n
Cc1ccc2c(c1)NC(=O)C(CC(=O)Nc1cc(C(F)(F)F)ccc1Cl)O2 (stereo not drawn),n
Cc1cc(C)cc(OCC(=O)Nc2ccc3oc(-c4cccc(C)c4)nc3c2)c1,n
Cc1[nH]c2ccccc2c(=O)c1CN1CCC(C)CC1,n
CCc1nc(-c2cc(OC)cc(OC)c2)cc2cc(OC)c(OC)cc12,n
CCCn1cnc2cc(NCc3ccc(OC)cc3OC)ccc21,n
Cc1ccn2c(NC3CCCCC3)c(-c3ccccn3)nc2c1,0.46
Cc1nc(NCCc2ccc3c(c2)OCCO3)c2cc(-c3ccccc3)sc2n1,0.36
Cc1ccc(NC(=O)c2cc3c(-c4ccccc4F)nn(C)c3s2)nc1,n
CCN(Cc1ccccc1)S(=O)(=O)c1ccc(C(=O)Nc2nnc(-c3ccc(OC)cc3)o2)cc1,n
COc1ccc(N2CCN(Cc3nc(-c4ccc(C)cc4)no3)CC2)cc1,0.316
CCOC(=O)c1[nH]c2ccc(OCc3ccccc3)cc2c1C,n
Cc1cc(=O)n2nc(N3CCCC(C(=O)NCCCSC4CCCCC4)C3)sc2n1 (stereo not drawn),n
Cc1c(C(=O)N2CCCCC2)oc2ccc(S(=O)(=O)N3CCCCC3)cc12,n
Cc1ccc(-c2noc(CCC(=O)Nc3ccc(F)cc3F)n2)cc1,n
SMILES,CBX7 inh
COc1ccc(CNc2ncnc3c2c(-c2ccccc2)cn3-c2ccc(F)cc2)cc1,n
Cc1cc(C)c2nc(N3CCC(C(=O)N4CCOCC4)CC3)sc2c1,n
O=C(Nc1ccc2oc(-c3cccnc3)nc2c1)c1ccc(F)cc1,n
Cc1ccccc1OCC(=O)Nc1c(C(=O)c2ccc(F)cc2)oc2ccccc12,n
Cc1cc(C)c(NC(=O)CN2C(=O)CSc3ncccc32)c(C)c1,n
COc1ccc(N(CC(=O)N2CCCCCC2)S(=O)(=O)c2ccc(C)cc2)cc1,n
Cc1onc(-c2c(F)cccc2Cl)c1C(=O)Nc1ccc(F)c(F)c1,n
O=C(C(=O)N1CCOCC1)c1c(-c2ccccc2)[nH]c2ccccc12,n
COc1ccc(C(=O)c2oc3ccccc3c2NC(=O)Cc2ccccc2)cc1,n
CCCCN(CCCC)S(=O)(=O)c1ccc(C(=O)Nc2nnc(C3CC3)o2)cc1,0.0448
Cc1ccc(Cl)cc1NC1c2ncccc2C(=O)N1Cc1ccc(F)cc1 (stereo not drawn),n
CC1CC(C)CN(C(C(=O)NC2CCCCC2)c2ccccc2)C1 (stereo not drawn),n
COc1ccc(-c2nc(-c3cccs3)c(-c3cccs3)[nH]2)cc1,n
CCN1CCN(S(=O)(=O)c2ccc3c(c2)n(C)c(=O)c(=O)n3C)CC1,n
CCN(CC)S(=O)(=O)c1ccc(C(=O)Nc2nc3ccc4nc(C)sc4c3s2)cc1,n
COc1ccc(-c2cn3c(C)c(C(=O)Nc4ccc(OC)c(OC)c4)sc3n2)cc1,n
CN(Cc1ccccc1)S(=O)(=O)c1ccc(C(=O)Nc2ccc(-c3nc4ccccc4[nH]3)cc2)cc1,n
COc1ccc(N2C(=O)N(c3ccc(OC)cc3)C3CS(=O)(=O)CC32)cc1 (stereo not drawn),n
O=C(Nc1nnc(-c2ccccc2)o1)c1ccc(Br)cc1,0.268
Cc1ccc(CSc2nnc(Cc3cc(=O)[nH]c(=O)[nH]3)n2-c2cc(C)ccc2C)cc1,n
CN(C)S(=O)(=O)c1ccc(C(=O)Nc2c(C(N)=O)oc3ccccc23)cc1,n
O=C(CCc1nc2sc3c(c2c(=O)[nH]1)CCCC3)NCc1ccccn1,0.341
COc1ccccc1CNC(=O)C1CCN(S(=O)(=O)c2ccc(C)cc2)CC1,n
COc1ccc(O)cc1-c1nc2ccccc2nc1-c1ccccc1,n
Cc1ccc(C(=O)Nc2cccc(F)c2)cc1S(=O)(=O)N1CCCCC1,n
CC1CCc2c(C(=O)NCCCN(Cc3ccccc3)C(C)C)csc2C1 (stereo not drawn),n
O=C(Nc1ccc2oc(-c3ccccc3Cl)nc2c1)c1ccc(F)cc1,n
Cc1sc(NC(=O)c2cccnc2)nc1-c1ccc(-c2ccccc2)cc1,n
Cc1onc(-c2c(F)cccc2Cl)c1C(=O)NCC1COc2ccccc2O1 (stereo not drawn),0.47
